Reference: publication PMC4336329 (PLoS ONE, 2015)
Hit rate of the full screen: of about 310,000 compounds, about 14,000 (4.5%) showed an effect of 50% or more. The effect is printed as a negative number. The full list was thinned out, with strong results kept by preference.

Target: human ether-à-go-go-related gene (hERG) potassium channel (human, UniProt Q12809)
Test: primary screen, population patch clamp on CHO cells stably expressing hERG; higher = less effect of the substance
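Also: peak tail current of the secondary pulse compared with the same well before compound.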

Chain of human ether-à-go-go-related gene (hERG) potassium channel (Q12809 whole entry, looked up): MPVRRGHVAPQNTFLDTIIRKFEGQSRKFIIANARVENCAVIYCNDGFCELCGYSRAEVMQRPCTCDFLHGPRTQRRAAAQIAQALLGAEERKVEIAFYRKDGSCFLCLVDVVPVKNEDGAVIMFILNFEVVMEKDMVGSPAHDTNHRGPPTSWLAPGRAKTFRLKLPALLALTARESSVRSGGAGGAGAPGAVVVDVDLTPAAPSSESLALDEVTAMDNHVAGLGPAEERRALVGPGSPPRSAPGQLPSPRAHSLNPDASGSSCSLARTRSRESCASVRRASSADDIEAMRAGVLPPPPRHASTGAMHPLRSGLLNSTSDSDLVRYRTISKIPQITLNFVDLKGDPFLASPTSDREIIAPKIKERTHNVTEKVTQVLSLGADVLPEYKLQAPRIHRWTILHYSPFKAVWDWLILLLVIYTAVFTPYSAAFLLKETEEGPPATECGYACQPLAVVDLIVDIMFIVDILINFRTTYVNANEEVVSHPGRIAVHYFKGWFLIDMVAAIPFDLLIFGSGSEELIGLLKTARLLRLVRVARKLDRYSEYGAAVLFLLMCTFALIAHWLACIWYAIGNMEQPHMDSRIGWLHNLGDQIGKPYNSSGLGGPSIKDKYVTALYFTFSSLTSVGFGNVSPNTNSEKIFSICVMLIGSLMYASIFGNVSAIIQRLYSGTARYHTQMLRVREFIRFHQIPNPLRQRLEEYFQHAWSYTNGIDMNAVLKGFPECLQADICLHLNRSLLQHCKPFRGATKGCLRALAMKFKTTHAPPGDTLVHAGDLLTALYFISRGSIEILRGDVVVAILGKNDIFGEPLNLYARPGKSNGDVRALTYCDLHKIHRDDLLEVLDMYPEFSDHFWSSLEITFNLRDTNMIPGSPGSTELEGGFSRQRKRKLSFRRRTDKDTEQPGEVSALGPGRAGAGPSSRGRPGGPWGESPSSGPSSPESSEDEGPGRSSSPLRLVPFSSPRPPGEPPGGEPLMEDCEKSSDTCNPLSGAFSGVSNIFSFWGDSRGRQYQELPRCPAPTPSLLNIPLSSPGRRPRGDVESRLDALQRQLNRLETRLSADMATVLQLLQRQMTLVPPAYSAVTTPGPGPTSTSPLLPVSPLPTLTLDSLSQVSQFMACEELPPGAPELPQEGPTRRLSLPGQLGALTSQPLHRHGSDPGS

Compound	hERG current change (%, negative = inhibition) at 10uM [%]
CC(=O)Nc1ccc(NC(=O)C2CCCN2C(=O)NC2CCCCC2)cc1 (stereo not shown)	12.5
COc1ccccc1C(=O)NCCC(=O)NCc1ccccn1	-2.66
O=C1CC(c2ccco2)Cc2nc(N3CCc4ccccc4C3)ncc21 (stereo not shown)	-20.7
COc1ccc(N2CCN(C(=O)c3ccc(Br)o3)CC2)cc1	-17
Cc1ccc(NC(=O)CN(C)C(=O)Cc2ccc(Cl)c(Cl)c2)cc1	11.8
Cc1cccc(-c2nc(CNC(=O)c3ccco3)cs2)c1	-57.9
CCOC(=O)c1nnn(-c2nonc2N)c1COc1c(C=O)cccc1OC	-6.2
O=C(NCc1ccccc1F)C1CCC(=O)N(Cc2ccc(Cl)cc2)C1 (stereo not shown)	-42.1
CCOC(=O)N1CCN(C(=O)c2cnc3n(c2=O)CCS3)CC1	7.34
O=C(CCSCCc1ccccn1)Nc1nccs1	30.1
O=S(=O)(NCC1CCCO1)c1ccc(S(=O)(=O)N(Cc2ccc(F)cc2)C2CCCCC2)cc1 (stereo not shown)	-2.39
CC(=O)Nc1ccc2c(c1)C(=O)N(c1cccc3ccccc13)C2=O	-9.32
O=C(NCc1ccco1)c1cc(-c2cccnc2)nc2ccccc12	-52.6
O=C(CN1CCCCCC1)Nc1ccccc1.O=C(O)C(=O)O	10.8
C=CCc1ccccc1OCC(O)CN1CCN(c2ccc(OC)cc2)CC1.Cl (stereo not shown)	-66.5
COc1cc(C(=O)N/N=C/c2cc([N+](=O)[O-])cs2)cc(OC)c1OC	-8.26
COc1cccc(CN2CCN(Cc3ccc4cccc(F)c4n3)CC2CCO)c1 (stereo not shown)	-39.9
COc1ccc(OC)c(NC(=O)CSc2ccc3nnc(-c4ccccn4)n3n2)c1	-69
Cc1onc(-c2c(Cl)cccc2Cl)c1C(=O)N1CCc2ccccc21	-19.9
CCCc1[nH]nc2c1C(c1ccc(O)c(OC)c1)C(C#N)=C(N)O2 (stereo not shown)	-31.9
CCOC(=O)C1CCCN(Cc2ccc3c(c2)OCO3)C1 (stereo not shown)	-9.12
O=C(Nc1ccc(O)cc1)C1CCCO1 (stereo not shown)	16.4
CC12CCC(C(=O)NC3CCCCC3)([C@H](Br)C1=O)C2(C)C (stereo partly shown)	10.6
O=C(c1ccc(Cl)cc1)C1CCCN(C2CCSCC2)C1 (stereo not shown)	-78.9
Cl.Oc1ccccc1Nc1nc(NCc2ccccc2)c2ccccc2n1	-1.42
